Outcome data for 15 molecules are collected here from PubChem BioAssay AID1053193 (Broad Institute, 2014).

Calls of active or inactive are those of the source.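 The calls were made as follows: active = cell killing, with a fitted half-maximal concentration at or below twice the top valid dose tested; inconclusive = flat curve losing 30 to 70% signal, or unreliable fit; inactive = effect in the rising direction, plus the rest.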

This test is described as follows: A549 cell cytotoxicity, dose response, cytotoxicity control, CellTiter-Glo luminescence, 72 h, dry powder (AID 1053193). Particulars: A549 viability, CellTiter-Glo ATP luminescence; series mostly up to 50 µM. In general terms: Cellular ATP, detected with luciferase, serves as a proxy for viable cell number.
In the case of `O=C(c1c(F)cccc1F)N(Cc1ccccc1)Cc1ccccc1`, the result was inactive. For `Cc1ccc(S(=O)(=O)NCc2ccc3c(c2)cc(C)n3C)cc1`, the molecule was called inactive.

With `Cc1cc(C)c(S(=O)(=O)NCCn2c(C)cc3ccccc32)c(C)c1`, the molecule was classed as inactive.

On to `Cc1cc2cc(CNC(=O)Nc3cccc(Cl)c3)ccc2n1C`, for which the outcome was inactive. As for `CCc1ccc(-n2c(=S)sc3c(=O)n(-c4ccccc4C)c(SCC(=O)O)nc32)cc1`, the entry is “inactive”. As for `Cc1cc2ccccc2n1CCNC(=O)COc1ccc2ccccc2c1`, the entry is “inactive”; as for `CNc1ccccc1C(C)(C)c1cc(-c2cccc(OC)c2)no1`, “inactive”.

As to `OCc1ccc(-c2nn(Cc3ccccc3)c3ccccc23)o1`, the outcome was inactive. `COc1ccc(Nc2ccccc2N)cc1`: the call was inactive. On to `Cc1ccc(CSc2nc3[nH]ncc3c(=O)[nH]2)cc1`, for which the call was inactive. For `O=C(O)C1CCN(c2nc(-c3ccccc3)c3cc(Br)ccc3n2)CC1` the value was “inactive”; for `COc1cc(CC2C(=O)Nc3ccccc32)cc(C)c1O` (stereo not given), “inactive”; for `Cc1cccc(NC(=O)NCc2ccc3c(c2)cc(C)n3C)c1`, “inactive”. For `CCc1cccc2c1NC1(CCCC1)CC2C` (stereo not given), the molecule was called inactive.

Turning to `Cc1cc2cc(CNC(=O)Nc3ccc(Cl)c(Cl)c3)ccc2n1C`, the result was inactive.
